Assay outcomes as filed in PubChem.
Many of the other results were omitted from the sample, so hits are more common in it than they were.
Pf Dd2 inh: inhibitors of Plasmodium falciparum Dd2 growth; P. falciparum Dd2 growth, SYBR Green, 72 h; Potency, µM (highest dose often 28.9 µM), without a hit: at the top dose activity, negative = inhibition, usual class: inhibitors; 120,000 tested, 4.3% active; AID 1347417; active = well fitted inhibition curve with a large enough effect;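 also: plate controls were DMSO vehicle for no effect and reference drug for full effect; nearly all actives have a fitted effect of over 65% in size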
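Readout: SYBR Green fluorescence, 485 nm excitation, 535 nm emission, after ~16 h lysis at 37C. Before that, Dd2-infected red cells (2.5% hematocrit) grew 72 h with compound, 29 uM top final concentration.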
Numbers without * were called inactive; [ ] = remark or other dose. Potency is read from the fitted curve at half-maximal effect.

`O=C(CCC1CCCC1)N1CCC2(CC1)CC(N(C(=O)c1ccccc1)C1CC1)CCO2` (stereo not drawn) gave Pf Dd2 inh -16%.
COCCN1CCC(N2CCN(C(=O)c3ccc(F)c(F)c3)CC2)C1=O (stereo not drawn) was read as Pf Dd2 inh -1%.
`CC(C)C[C@@H]1N[C@H](C(=O)NCc2ccccn2)Cc2cn(Cc3ccncc3)c3cccc1c23` gave Pf Dd2 inh -29%.
For COc1ccc(S(=O)(=O)NC[C@H]2C[C@@H]3CCN2C[C@@H]3CN(C)Cc2ccccc2)cc1 the results were Pf Dd2 inh 2µM*.
Fc1ccccc1Nc1c2c(nc3ccccc13)CCC2 was read as Pf Dd2 inh -22%.
Screening CS(=O)(=O)c1ncc(Cl)c(C(=O)Nc2c(C(=O)Nc3ccccc3)oc3ccccc23)n1 returned Pf Dd2 inh inactive.
`Cc1ccc(C)c2c(C)c(C(=O)N3CCCC(O)(CN4CCCC4)C3)[nH]c12` (stereo not drawn) gave Pf Dd2 inh 11µM*.
For COc1ccc(CN2CCc3nc(C(C)C)nc(-c4ccc(O)cc4)c3CC2)cc1 the results were Pf Dd2 inh 2.2µM*.
For O=C(NC1CCCC1)N1CC(Oc2cccc(-c3nc(-c4ccccc4)no3)c2)C1 the results were Pf Dd2 inh inactive[5.79 µM].
Screening O=C(NCCc1ccccc1)c1ccc2c(c1)N(Cc1ccc(F)cc1)C(=O)c1ccccc1S2 returned Pf Dd2 inh 2%.
COc1ccc(OC)c(CN2CCNc3cc(Nc4ccccc4)ncc3C2)c1 was read as Pf Dd2 inh 3.5µM*.
CC(=O)Nc1ccc(C(=O)N2CCC3(CC2)N=C(c2cccc(Br)c2)NO3)cc1 was read as Pf Dd2 inh 11µM*.
`Cn1nc(-c2ccc3ccccc3c2)cc1[C@H]1CN2CC[C@H]1C[C@@H]2CNC(=O)COc1ccccc1` gave Pf Dd2 inh -13%.
O=C(Nc1cccc(C(F)(F)F)c1)c1cnc2c(c1)N(C(=O)CCc1ccccc1)CCC2 was read as Pf Dd2 inh inactive.
`CC(=O)Nc1ccc(CN2CCCC3(Cc4ccccc4CNC3=O)C2)cc1` (stereo not drawn) gave Pf Dd2 inh -16%.
Screening CN(C)c1cccc(-c2cnc3[nH]cc(CC(=O)N4CCOCC4)c3c2)c1 returned Pf Dd2 inh inactive.
Screening COc1ccccc1C(=O)N1[C@H]2CC[C@@H]1c1cnc(-c3ccccc3)nc1C2 returned Pf Dd2 inh inactive.
`Cc1ccc(C(=O)N2CCCC3(CCNCC3)CC2)cc1Cl` gave Pf Dd2 inh -14%.
`Cn1nc(-c2ccc3ccccc3c2)cc1[C@H]1CN2CC[C@H]1C[C@@H]2COC(=O)Nc1ccccc1` gave Pf Dd2 inh -24%.
For COc1cccc([S+](=O)([O-])N2CCn3c(nn(-c4ccc(C(F)(F)F)cc4)c3=O)C2)c1 the results were Pf Dd2 inh -2%.
Screening CCN(CC)C(=O)c1cc2c(n1C)CCN(Cc1ccc(F)cc1)C2 returned Pf Dd2 inh 8.9µM*.
`O=S(=O)(NC[C@H]1C[C@@H]2CCN1C[C@@H]2CN1CCc2ccccc21)c1ccc(Cl)cc1` gave Pf Dd2 inh -15%.
For COc1cc(=O)n2c(c1C(=O)Nc1cccc(C)c1C)CCCC2 the results were Pf Dd2 inh 27%.
For COc1ccc([S+](=O)([O-])N2CC3(CCN(CC(=O)O)CC3)c3cc(OC)c(OCC4CCCC4)cc32)cc1 the results were Pf Dd2 inh inactive.
For COc1cc2c(cc1OCc1ccccc1)N(C(=O)[C@@H]1CCCO1)CC21CCN(C)CC1 the results were Pf Dd2 inh inactive.
CNC(=O)c1noc([C@@H]2CC(F)(F)CN2C2CCOCC2)n1 was read as Pf Dd2 inh 12%.
For COc1cc2c(cc1OCc1ccccc1)N(C(=O)c1c[nH]c3ccccc13)CC21CCN(C)CC1 the results were Pf Dd2 inh 2.5µM*.
For COC[C@@H]1CN(S(C)(=O)=O)C[C@H]1c1ccncc1 the results were Pf Dd2 inh inactive.
Screening COc1ccc(NC(=O)Cn2nc(C(F)(F)F)c3c2CCCC3)cc1OC returned Pf Dd2 inh -7%.
`Cc1ccc(S(=O)(=O)NC[C@H]2C[C@@H]3CCN2C[C@@H]3c2cc(-c3ccccc3Br)nc(C)n2)cc1` gave Pf Dd2 inh inactive.
`COc1ccc(C2NC(=O)N(Cc3nc(C4CC4)no3)C3=C2C(=O)OC3)cc1` (stereo not drawn) gave Pf Dd2 inh -2%.
`CNC(=O)[C@@H]1CN(C(=O)c2ccoc2)C[C@H]1CO` gave Pf Dd2 inh -2%.
`CC[C@H]1CN2CC[C@H]1C[C@@H]2CNC(=O)c1ccc2ccccc2c1` gave Pf Dd2 inh inactive.
Screening COc1ccc(C(C)NC(=O)C2CCN(C(=O)c3ncn4c3COC(c3ccccc3)C4)CC2)cc1 (stereo not drawn) returned Pf Dd2 inh 7.9µM*.
`Cn1nccc1-c1ccc2ncn(Cc3ccccn3)c(=O)c2n1` gave Pf Dd2 inh 0%[44.1 µM].
Screening O=C(c1cccs1)N1CCC2(CC1)NC(=O)N(Cc1ccccc1)C2=O returned Pf Dd2 inh 10%.
C[S+](=O)([O-])N1Cc2ccccc2CC2(CCCCN2Cc2ccccc2)C1 (stereo not drawn) was read as Pf Dd2 inh -27%.
For CCOCc1nc(C2CCCN(C(=O)c3cccnc3)C2)no1 (stereo not drawn) the results were Pf Dd2 inh 23%.
`O=C(CC(F)(F)F)NCCc1noc(-c2cccnc2)n1` gave Pf Dd2 inh 31%.
Screening COC(=O)C1=C(C)NC(=O)NC1c1ccccc1OC (stereo not drawn) returned Pf Dd2 inh 2%.
For CCOc1ccc(CN2C(=O)c3ccccc3Sc3ccc(C(=O)NC4CCC(C)CC4)cc32)cc1 (stereo not drawn) the results were Pf Dd2 inh 11µM*.
Screening O=C(NCc1ccc2c(c1)OCO2)c1ccc2c(c1)N(Cc1ccccc1)C(=O)c1ccccc1S2=O (stereo not drawn) returned Pf Dd2 inh 30%.
Cc1ccc(C(=O)N2CCC3(CC2)N=C(c2ccc(Cl)cc2)NO3)cc1F was read as Pf Dd2 inh -12%.
Screening O=C1NCCCN1C1CCN(Cc2cccc(OC(F)(F)F)c2)CC1 returned Pf Dd2 inh inactive.
CC(C)N1CCN(C2CCN(c3ccc4c(c3)OCO4)CC2)CC1CCO (stereo not drawn) was read as Pf Dd2 inh -15%.
Clc1ccc(Nc2c(-c3ccccc3Cl)nc3ccc(Cl)cn23)cc1 was read as Pf Dd2 inh inactive.
For CC(NC(=O)C1CCN(C(=O)c2ncn3c2COC(c2ccc(Cl)cc2)C3)CC1)c1ccccc1 (stereo not drawn) the results were Pf Dd2 inh -16%.
Screening CN1C[C@@H](NC(=O)Nc2ccc(F)cc2)C[C@H]1c1nc(-c2ccccn2)no1 returned Pf Dd2 inh -14%[44.1 µM].
O=C(NC[C@H]1O[C@H](Cc2cc(CN3CCOCC3)on2)CC[C@@H]1O)N1CCOCC1 was read as Pf Dd2 inh 13%[44.1 µM].
`O=C(OCc1ccccc1)N1CCn2ncc(C(=O)N3CCOCC3)c2C1` gave Pf Dd2 inh 10%.
Screening O=C(Cn1nc2c(cc1=O)CCCC2)NCc1nc2ccccc2[nH]1 returned Pf Dd2 inh 4%.
For CCN(C(=O)Cn1cnc2onc(-c3ccc(F)cc3)c2c1=O)c1cc(C)ccc1C the results were Pf Dd2 inh 10µM*.
For CC(C)c1ccc(CN2CCC3(CC2)OCCN(C)C3=O)cc1 the results were Pf Dd2 inh inactive.
